SMILES strings stand for the structures. A number with no mark means an inactive call. Inconclusive results are not listed. Active and inactive are the calls of the source. Unless noted, the call rests on the fitted dose curve; in most records, active means well fitted curve in the direction sought with a large enough effect in the repeat runs; inconclusive means weak or mixed curves; inactive means no such curve, though single readings can be large; an effect the other way counts as inactive or inconclusive.

Assay [1] can be described thus: qHTS assay to test for compound auto fluorescence at 535 nm (green) in HEK293 cells (AID 720680). Background: Quantitative high-throughput screening tests each substance at several concentrations.
The nature of assay [2]: qHTS assay to test for compound auto fluorescence at 460 nm (blue) in HEK293 cell free culture (AID 720681). Put shortly: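 Test compounds were pinned into cell-free culture medium (DMEM with 10% FBS) and fluorescence was read directly at Ex/Em 405/460 nm. Signals were expressed as fluorescence equivalents of triamterene, with DMSO vehicle as control.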
Assay [3] can be described thus: qHTS assay to test for compound auto fluorescence at 535 nm (green) in HEK293 cell free culture (AID 720682). The method, boiled down: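 Cell-free medium (DMEM, 10% FBS) receives compound or DMSO by pintool. Plate read directly at Ex 485/Em 535 nm. Signal converted to fluorescein equivalency.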
Assay [4] can be described thus: qHTS assay to test for compound auto fluorescence at 590 nm (red) in HEK293 cell free culture (AID 720683). Put shortly:
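Tox21 10K library compounds were pinned into cell-free DMEM with 10% FBS and fluorescence was read at excitation 540 nm. Activity is expressed as Rose Bengal sodium equivalency.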

Assay [5] is described as follows: qHTS assay to test for compound auto fluorescence at 590 nm (red) in HepG2 cell free culture (AID 720684). The method, boiled down: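 Ex 540 / Em 590 nm read of compound in cell-free MEM (10% FBS). Rose Bengal sodium reference.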
Assay [6] in a line: qHTS assay to test for compound auto fluorescence at 460 nm (blue) in HepG2 cell free culture (AID 720685). Put shortly: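 Cell-free plates of MEM plus 10% FBS received 23 nL compound or DMSO vehicle; blue-channel (405/460 nm) intensity scored against triamterene as reference fluorophore.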
Assay [7] is described as follows: qHTS assay to test for compound auto fluorescence at 535 nm (green) in HepG2 cell free culture (AID 720686).
The nature of assay [8]: qHTS assay to test for compound auto fluorescence at 460 nm (blue) in HepG2 cells (AID 720687). The method, boiled down:
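Cells (2,000/well in MEM with 10% FBS) attached overnight at 37 C, then were exposed to compound or DMSO for 1 hr at 37 C, 5% CO2. Fluorescence read at Ex/Em 405/460 nm, expressed as triamterene-equivalent signal.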

The target in assay [9] is Glucocorticoid receptor (Homo sapiens) (UniProt P04150). Briefly: qHTS assay to identify small molecule agonists of the glucocorticoid receptor (GR) signaling pathway (AID 720691; active means well fitted activation curve with a large enough effect in the signal ratio in the repeat runs, not every such curve was filed as active; the % refers to the signal ratio). The method, boiled down:
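A HeLa cervical cancer line expressing GR and a glucocorticoid response element-driven beta-lactamase gene is treated with compounds for 18 h; LiveBLAzer B/G FRET substrate is then applied and fluorescence read.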

For assay [10] the target is unchanged. Briefly: qHTS assay to identify small molecule antagonists of the glucocorticoid receptor (GR) signaling pathway (AID 720692; active means well fitted inhibition curve with a large enough effect in the signal ratio in the repeat runs, not every such curve was filed as active; the % refers to the signal ratio). Put shortly: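 GRE-bla HeLa line, dex-stimulated (5 nM final). Compound exposure 18 h, 37 C. Beta-lactamase FRET read after 2 h RT substrate.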
Assay [11] in a line: qHTS assay to identify small molecule antagonists of the glucocorticoid receptor (GR) signaling pathway - cell viability counter screen (AID 720693). Further: nearly all actives have a fitted effect of over 55% in size.
A short description of assay [12]: qHTS assay for identifying genotoxic compounds that show differential cytotoxicity against isogenic chicken DT40 cell lines with known DNA damage response pathways - wild type cell line (AID 743012). Further: nearly all actives have a fitted effect of over 60% in size. Further: potency means the concentration at half of the fitted maximal effect. The method, boiled down:
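300 wt DT40 cells/well; cpd (DMSO) pintool-transferred after ~0.5 h at 37 C/5% CO2; 40 h incubation; CellTiter-Glo added, 30 min RT; luminescence read.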

A short description of assay [13]: qHTS assay for identifying genotoxic compounds that show differential cytotoxicity against isogenic chicken DT40 cell lines with known DNA damage response pathways - Rev3 mutant cell line (AID 743014). Further: nearly all actives have a fitted effect of over 55% in size. Further: potency means the concentration at half of the fitted maximal effect.
Assay [14] can be described thus: qHTS assay for identifying genotoxic compounds that show differential cytotoxicity against isogenic chicken DT40 cell lines with known DNA damage response pathways - Rad54/Ku70 mutant cell line (AID 743015). Further: nearly all actives have a fitted effect of over 60% in size. Further: potency means the concentration at half of the fitted maximal effect.
Assay [15] is described as follows: qHTS assay to identify small molecule antagonists of the androgen receptor (AR) signaling pathway - cell viability counter screen (AID 743033; further: nearly all actives have a fitted effect of over 45% in size).
The nature of assay [16]: qHTS assay to identify small molecule antagonists of the androgen receptor (AR) signaling pathway using the MDA cell line - cell viability counter screen (AID 743041; further: nearly all actives have a fitted effect of over 45% in size). The method, boiled down: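 In this qHTS counter assay, fluorescence intensity after CellTiter-Fluor addition indicated viability of MDA-kb2 AR-luc cells given compounds and R1881 for 16 h at 37C.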
The target of assay [17] is Androgen receptor (Homo sapiens) (UniProt P10275). As to the kind of experiment: qHTS assay to identify small molecule agonists of the androgen receptor (AR) signaling pathway using the MDA cell line (AID 743040; further: nearly all actives have a fitted effect of over 20% in size). Put shortly:
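Cell-based luciferase reporter: MDA-kb2, MMTV promoter (AR + GR response elements). 16 h compound exposure at 37C; ONE-Glo, 30 min RT, luminescence.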

The target is the same in assay [18]. As to the kind of experiment: qHTS assay to identify small molecule antagonists of the androgen receptor (AR) signaling pathway using the MDA cell line (AID 743042; further: nearly all actives have a fitted effect of over 55% in size). The method, boiled down: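 MDA-kb2 cells (human breast carcinoma, stably carrying an MMTV-luciferase reporter responsive to AR and GR) were plated at 3,000 cells/well and preincubated 5 hr at 37C, then given compound plus R1881 agonist for 16 h. ONE-Glo luminescence was read.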
On the % scale 0 is the no-effect control and ±100 the full control effect.

Chain of Glucocorticoid receptor (Homo sapiens) (P04150 whole entry, looked up): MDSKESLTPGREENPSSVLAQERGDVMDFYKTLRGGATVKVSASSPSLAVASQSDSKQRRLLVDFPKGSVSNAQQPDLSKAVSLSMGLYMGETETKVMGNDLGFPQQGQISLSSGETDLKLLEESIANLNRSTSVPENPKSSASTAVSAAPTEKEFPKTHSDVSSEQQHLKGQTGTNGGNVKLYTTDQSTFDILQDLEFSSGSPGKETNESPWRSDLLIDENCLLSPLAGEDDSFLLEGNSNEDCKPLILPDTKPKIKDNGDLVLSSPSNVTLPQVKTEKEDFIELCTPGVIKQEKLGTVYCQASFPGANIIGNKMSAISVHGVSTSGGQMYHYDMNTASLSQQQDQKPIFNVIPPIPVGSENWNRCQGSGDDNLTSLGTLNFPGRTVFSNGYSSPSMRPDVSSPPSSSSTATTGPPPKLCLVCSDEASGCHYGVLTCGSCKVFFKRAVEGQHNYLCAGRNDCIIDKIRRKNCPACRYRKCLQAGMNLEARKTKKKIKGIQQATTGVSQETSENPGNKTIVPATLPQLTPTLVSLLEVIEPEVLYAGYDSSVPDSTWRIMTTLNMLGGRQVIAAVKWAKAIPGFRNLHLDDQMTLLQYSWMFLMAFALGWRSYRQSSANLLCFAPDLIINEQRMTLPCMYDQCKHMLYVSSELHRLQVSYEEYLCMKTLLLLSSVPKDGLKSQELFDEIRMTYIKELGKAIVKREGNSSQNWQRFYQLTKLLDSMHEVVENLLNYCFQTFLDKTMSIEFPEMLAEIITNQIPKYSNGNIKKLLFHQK
Chain of Androgen receptor (Homo sapiens) (P10275 whole entry, looked up): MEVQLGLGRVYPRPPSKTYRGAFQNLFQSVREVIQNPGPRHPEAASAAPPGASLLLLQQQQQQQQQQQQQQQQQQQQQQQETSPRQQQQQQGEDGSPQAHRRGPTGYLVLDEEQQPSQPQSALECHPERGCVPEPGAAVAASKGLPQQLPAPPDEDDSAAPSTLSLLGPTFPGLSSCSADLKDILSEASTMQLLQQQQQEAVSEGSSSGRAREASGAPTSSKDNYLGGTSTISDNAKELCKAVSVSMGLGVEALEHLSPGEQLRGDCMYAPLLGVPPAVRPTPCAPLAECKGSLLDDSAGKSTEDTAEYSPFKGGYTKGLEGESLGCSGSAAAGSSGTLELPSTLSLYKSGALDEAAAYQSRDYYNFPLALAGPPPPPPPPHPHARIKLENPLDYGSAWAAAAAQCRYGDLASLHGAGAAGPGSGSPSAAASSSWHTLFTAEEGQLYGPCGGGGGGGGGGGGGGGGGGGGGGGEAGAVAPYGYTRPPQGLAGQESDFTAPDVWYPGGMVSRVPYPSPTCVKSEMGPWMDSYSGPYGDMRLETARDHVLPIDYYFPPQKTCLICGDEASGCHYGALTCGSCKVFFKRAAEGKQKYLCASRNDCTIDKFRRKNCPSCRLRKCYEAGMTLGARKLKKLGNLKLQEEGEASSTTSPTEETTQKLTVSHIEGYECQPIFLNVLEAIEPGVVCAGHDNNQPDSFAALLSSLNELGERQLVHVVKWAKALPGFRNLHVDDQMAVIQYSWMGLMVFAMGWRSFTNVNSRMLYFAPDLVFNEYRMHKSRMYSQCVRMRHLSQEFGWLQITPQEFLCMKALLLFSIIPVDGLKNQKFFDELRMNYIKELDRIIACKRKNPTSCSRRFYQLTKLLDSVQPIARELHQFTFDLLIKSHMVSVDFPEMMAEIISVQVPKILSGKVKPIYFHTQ

For the compound `CCCCCC`, the compound was called inactive in assay [1], in assay [3], in assay [4], in [5] and in [7]. Also, the Potency result in assay [2], in [6], in [8], in [9], in assay [10] and in assay [11] was “inactive” in each case. The Potency entry in [12], in assay [13], in assay [14], in [15] and in assay [16] was “inactive” each time.

As to `CC12CC3CC(C)(C1)CC(N)(C3)C2`, the call in assay [1], in [3], in assay [4], in assay [5] and in assay [7] was inactive. Also, the Potency result in assay [2], in assay [6], in [8], in [9], in assay [10] and in assay [11] was “inactive” in each case. For the same compound, the Potency entry in assay [15] was “inactive”. The Potency in assay [12] was 26.6 µM (active); in [13], 29.8 µM (active); in assay [14], 29.8 µM (active).

As for `CC(C)Cc1ccc(CC(=O)O)cc1`, the outcome in assay [1], in assay [3], in [4], in assay [5] and in [7] was inactive. Further, the Potency result in assay [2], in [6], in assay [8], in assay [9], in assay [10] and in [11] was “inactive” in each case. Further, the Potency result in assay [12], in assay [13], in assay [14], in assay [15] and in assay [16] was “inactive” each time.

In the case of `O=C(O)CCCc1c[nH]c2ccccc12`, the outcome in assay [1], in [3], in [4], in [5] and in assay [7] was inactive. Also, the Potency result in [2], in assay [6], in assay [8], in assay [9], in [10] and in assay [11] was “inactive” in each case. Moreover, the Potency entry in assay [12], in assay [13], in [14], in assay [15] and in assay [16] was “inactive” throughout.

Consider `CCC(Cl)CC(Cl)C(Cl)C(Cl)C(Cl)C(C)Cl` (configuration not stated), for which, in assay [1], the fluorescence, % of fluorescein was 0.0197% [at 13.4 µM]. The fluorescence, % of fluorescent control in assay [2] was 0.102% [at 13.4 µM]; in assay [4], -0.0269% [at 13.4 µM]; in [6], 0.066% [at 13.4 µM]; in assay [8] it was 0.0691% [at 13.4 µM]. In assay [3], the activity change is -0.0067% [at 13.4 µM]. The fluorescence, % of Rose Bengal in assay [5] was 0.0345% [at 13.4 µM]. Moreover, the fluorescence, % of fluorescein control in assay [7] is -0.002% [at 13.4 µM]. Besides, in [9], the activation was -0.909% [at 15 µM]. The Potency entry in [10], in assay [11], in [12], in assay [13], in [14] and in assay [15] was “inactive” throughout. The Potency entry in assay [17], in assay [16] and in [18] was “inactive” each time.

For the compound `COC(OC)OC`, the compound was called inactive in assay [1], in assay [3], in assay [4], in assay [5] and in assay [7]. For the same compound, the Potency entry in assay [2], in assay [6], in [8], in [9], in assay [10] and in [11] was “inactive” in each case. The Potency entry in assay [12], in assay [13], in assay [14] and in [15] was “inactive” each time.

On to `O=c1[nH]c2cc(C(F)(F)F)c(N3CCOCC3)cc2n(CP(=O)(O)O)c1=O`, for which the compound was called inactive in assay [1], in assay [3], in assay [4], in [5] and in assay [7]. The Potency result in assay [2], in assay [6], in assay [8], in [9], in [10] and in [11] was “inactive” in each case. The Potency result in assay [12], in [13], in [14], in assay [15] and in assay [16] was “inactive” throughout.

Take `O=C(O)CNC(=O)c1ccccc1I`: the result in assay [1], in assay [3], in assay [4], in assay [5] and in assay [7] was inactive. In addition, the Potency entry in assay [2], in [6], in [8], in assay [9], in assay [10] and in assay [11] was “inactive” in each case. Also, the Potency result in [12], in [13], in assay [14] and in assay [16] was “inactive” in each case.

The record behind these values is PubChem BioAssay (Tox21).
